# Columns and labels:
# [1] = biological target: T1, Inhibitor of nuclear factor kappa-B kinase subunit epsilon (Homo sapiens) (UniProt Q14164); details: at 1 µM;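 also: reported values are averaged percent inhibition figures against human IKKε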
# T1 sequence (whole entry): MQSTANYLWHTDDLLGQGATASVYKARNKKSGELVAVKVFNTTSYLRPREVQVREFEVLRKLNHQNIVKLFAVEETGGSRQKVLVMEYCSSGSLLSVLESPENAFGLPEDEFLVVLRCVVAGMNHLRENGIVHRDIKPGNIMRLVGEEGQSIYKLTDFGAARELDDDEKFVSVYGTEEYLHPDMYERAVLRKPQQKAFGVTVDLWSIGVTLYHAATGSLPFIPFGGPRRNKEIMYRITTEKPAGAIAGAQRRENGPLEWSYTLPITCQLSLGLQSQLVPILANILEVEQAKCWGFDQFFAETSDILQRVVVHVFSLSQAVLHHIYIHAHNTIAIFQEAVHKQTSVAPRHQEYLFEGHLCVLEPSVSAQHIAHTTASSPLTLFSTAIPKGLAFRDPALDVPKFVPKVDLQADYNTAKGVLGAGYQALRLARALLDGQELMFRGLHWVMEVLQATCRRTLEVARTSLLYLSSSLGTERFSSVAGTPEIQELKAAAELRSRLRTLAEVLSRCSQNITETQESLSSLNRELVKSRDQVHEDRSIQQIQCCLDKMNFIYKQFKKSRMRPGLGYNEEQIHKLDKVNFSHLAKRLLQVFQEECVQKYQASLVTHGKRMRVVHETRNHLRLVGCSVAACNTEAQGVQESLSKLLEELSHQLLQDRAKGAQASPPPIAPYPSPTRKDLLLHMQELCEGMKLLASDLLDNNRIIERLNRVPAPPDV
# [2] = biological target: T2, Serine/threonine-protein kinase Nek1 (Homo sapiens) (UniProt Q96PY6); details: at 0.1 µM
# T2 sequence (whole entry): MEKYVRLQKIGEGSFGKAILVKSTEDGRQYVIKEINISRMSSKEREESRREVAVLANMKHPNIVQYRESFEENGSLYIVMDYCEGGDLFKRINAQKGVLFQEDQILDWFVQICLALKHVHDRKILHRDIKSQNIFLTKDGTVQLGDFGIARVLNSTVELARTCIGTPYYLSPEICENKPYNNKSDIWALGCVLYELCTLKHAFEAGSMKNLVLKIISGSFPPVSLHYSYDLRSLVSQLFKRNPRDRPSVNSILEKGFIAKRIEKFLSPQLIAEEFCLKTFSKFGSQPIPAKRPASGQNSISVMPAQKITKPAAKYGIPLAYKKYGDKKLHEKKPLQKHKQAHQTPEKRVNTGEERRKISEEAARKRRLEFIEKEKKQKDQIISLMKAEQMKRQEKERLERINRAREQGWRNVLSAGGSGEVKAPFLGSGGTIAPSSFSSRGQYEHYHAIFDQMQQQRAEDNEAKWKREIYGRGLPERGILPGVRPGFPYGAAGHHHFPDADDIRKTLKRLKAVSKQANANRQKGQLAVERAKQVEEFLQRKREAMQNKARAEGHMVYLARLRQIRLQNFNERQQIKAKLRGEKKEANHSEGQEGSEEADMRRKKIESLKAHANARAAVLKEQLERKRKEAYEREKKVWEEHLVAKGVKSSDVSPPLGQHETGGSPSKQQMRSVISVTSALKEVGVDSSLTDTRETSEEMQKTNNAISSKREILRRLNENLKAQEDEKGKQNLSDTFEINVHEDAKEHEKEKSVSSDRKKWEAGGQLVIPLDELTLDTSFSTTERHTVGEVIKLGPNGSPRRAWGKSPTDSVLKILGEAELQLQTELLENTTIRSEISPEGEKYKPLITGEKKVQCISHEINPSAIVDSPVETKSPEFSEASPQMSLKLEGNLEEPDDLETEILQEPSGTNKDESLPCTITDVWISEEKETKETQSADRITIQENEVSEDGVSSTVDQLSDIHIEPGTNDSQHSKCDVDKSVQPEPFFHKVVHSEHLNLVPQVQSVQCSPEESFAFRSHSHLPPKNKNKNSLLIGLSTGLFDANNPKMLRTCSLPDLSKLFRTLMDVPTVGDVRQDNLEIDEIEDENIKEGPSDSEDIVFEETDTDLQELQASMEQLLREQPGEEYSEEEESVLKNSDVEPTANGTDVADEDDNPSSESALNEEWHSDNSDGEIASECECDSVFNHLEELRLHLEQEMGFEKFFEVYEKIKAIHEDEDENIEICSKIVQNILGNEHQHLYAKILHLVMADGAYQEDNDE
# [3] = biological target: T2, Serine/threonine-protein kinase Nek1 (Homo sapiens); details: at 1 µM
# [4] = biological target: T3, Serine/threonine-protein kinase Nek2 (Homo sapiens) (UniProt P51955); details: at 0.1 µM
# T3 sequence (whole entry): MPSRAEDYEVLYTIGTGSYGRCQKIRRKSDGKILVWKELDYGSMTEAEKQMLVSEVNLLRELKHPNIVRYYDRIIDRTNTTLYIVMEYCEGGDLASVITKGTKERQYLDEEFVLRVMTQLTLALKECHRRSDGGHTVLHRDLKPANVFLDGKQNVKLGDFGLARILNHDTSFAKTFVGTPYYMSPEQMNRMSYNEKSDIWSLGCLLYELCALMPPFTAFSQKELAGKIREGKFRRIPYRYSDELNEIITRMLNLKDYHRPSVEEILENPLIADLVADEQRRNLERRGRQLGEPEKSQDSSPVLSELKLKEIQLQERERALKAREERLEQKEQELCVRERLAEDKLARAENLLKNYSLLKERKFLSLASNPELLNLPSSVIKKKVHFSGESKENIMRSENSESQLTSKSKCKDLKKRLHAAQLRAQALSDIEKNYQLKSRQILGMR
# [5] = biological target: T3, Serine/threonine-protein kinase Nek2 (Homo sapiens); details: at 1 µM
# [6] = biological target: Serine/threonine-protein kinase Nek6 (Homo sapiens) (UniProt Q9HC98); details: at 0.1 µM
# [7] = biological target: Serine/threonine-protein kinase Nek6 (Homo sapiens) (UniProt Q9HC98); details: at 1 µM
# [8] = biological target: Serine/threonine-protein kinase Nek7 (Homo sapiens) (UniProt Q8TDX7); details: at 0.1 µM
# [9] = biological target: Serine/threonine-protein kinase Nek7 (Homo sapiens) (UniProt Q8TDX7); details: at 1 µM
# [10] = biological target: T4, Serine/threonine-protein kinase Nek9 (Homo sapiens) (UniProt Q8TD19); details: at 0.1 µM
# T4 sequence (whole entry): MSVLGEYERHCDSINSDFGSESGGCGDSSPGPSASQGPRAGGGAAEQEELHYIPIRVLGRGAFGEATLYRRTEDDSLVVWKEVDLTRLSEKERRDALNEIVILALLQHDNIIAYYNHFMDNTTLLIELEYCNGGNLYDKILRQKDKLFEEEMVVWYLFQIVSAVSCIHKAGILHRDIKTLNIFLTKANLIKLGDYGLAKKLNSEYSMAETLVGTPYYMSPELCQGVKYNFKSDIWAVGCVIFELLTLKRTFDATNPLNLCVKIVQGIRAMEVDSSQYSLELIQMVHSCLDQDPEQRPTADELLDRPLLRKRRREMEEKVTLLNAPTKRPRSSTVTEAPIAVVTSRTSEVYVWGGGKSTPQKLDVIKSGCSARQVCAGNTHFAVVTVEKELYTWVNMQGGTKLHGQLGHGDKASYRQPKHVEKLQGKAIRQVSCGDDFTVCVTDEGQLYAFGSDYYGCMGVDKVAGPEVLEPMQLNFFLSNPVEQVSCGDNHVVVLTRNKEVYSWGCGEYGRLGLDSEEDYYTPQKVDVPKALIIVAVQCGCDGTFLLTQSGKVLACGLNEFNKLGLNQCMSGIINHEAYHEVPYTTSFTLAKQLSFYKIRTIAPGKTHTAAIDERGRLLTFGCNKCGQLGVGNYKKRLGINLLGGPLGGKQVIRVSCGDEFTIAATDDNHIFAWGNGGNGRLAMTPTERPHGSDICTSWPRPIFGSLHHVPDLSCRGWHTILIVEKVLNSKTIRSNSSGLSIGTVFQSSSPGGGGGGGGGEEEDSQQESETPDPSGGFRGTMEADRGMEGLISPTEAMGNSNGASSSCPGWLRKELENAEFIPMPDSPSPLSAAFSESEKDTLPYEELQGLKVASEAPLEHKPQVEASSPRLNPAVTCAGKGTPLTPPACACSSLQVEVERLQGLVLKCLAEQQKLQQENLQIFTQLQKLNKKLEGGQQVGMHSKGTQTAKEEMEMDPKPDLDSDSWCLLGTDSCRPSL
# [11] = biological target: T4, Serine/threonine-protein kinase Nek9 (Homo sapiens); details: at 1 µM
# [12] = biological target: Serine/threonine-protein kinase PLK1 (Homo sapiens) (UniProt P53350); details: at 0.1 µM
# [13] = biological target: Serine/threonine-protein kinase PLK1 (Homo sapiens) (UniProt P53350); details: at 1 µM
# [14] = biological target: T5, Dual specificity protein kinase TTK (Homo sapiens) (UniProt P33981); details: at 0.1 µM
# T5 sequence (whole entry): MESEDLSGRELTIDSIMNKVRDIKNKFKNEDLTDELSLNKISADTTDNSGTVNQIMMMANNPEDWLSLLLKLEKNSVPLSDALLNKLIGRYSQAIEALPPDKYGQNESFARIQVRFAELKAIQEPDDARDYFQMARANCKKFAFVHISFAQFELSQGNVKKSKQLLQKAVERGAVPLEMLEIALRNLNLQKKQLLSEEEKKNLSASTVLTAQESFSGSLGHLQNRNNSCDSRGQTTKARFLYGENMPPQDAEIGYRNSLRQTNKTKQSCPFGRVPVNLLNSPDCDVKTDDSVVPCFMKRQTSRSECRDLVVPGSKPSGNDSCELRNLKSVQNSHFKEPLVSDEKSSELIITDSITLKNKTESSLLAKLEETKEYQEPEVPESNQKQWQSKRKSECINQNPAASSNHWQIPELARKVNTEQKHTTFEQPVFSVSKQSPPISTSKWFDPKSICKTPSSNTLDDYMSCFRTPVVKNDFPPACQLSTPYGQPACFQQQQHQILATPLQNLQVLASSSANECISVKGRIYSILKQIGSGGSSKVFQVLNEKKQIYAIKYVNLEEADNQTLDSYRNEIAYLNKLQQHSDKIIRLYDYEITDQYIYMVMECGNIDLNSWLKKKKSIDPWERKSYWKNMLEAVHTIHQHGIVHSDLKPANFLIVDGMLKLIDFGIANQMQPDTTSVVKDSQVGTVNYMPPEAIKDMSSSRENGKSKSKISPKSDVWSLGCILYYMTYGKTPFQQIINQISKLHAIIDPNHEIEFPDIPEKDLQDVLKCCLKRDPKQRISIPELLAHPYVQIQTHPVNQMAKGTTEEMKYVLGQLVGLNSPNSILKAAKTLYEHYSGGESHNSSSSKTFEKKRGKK
# [15] = system: T6, Receptor-type tyrosine-protein kinase FLT3 (Homo sapiens), P36888 [D835Y]; details: at 1 µM
# T6 sequence (whole entry): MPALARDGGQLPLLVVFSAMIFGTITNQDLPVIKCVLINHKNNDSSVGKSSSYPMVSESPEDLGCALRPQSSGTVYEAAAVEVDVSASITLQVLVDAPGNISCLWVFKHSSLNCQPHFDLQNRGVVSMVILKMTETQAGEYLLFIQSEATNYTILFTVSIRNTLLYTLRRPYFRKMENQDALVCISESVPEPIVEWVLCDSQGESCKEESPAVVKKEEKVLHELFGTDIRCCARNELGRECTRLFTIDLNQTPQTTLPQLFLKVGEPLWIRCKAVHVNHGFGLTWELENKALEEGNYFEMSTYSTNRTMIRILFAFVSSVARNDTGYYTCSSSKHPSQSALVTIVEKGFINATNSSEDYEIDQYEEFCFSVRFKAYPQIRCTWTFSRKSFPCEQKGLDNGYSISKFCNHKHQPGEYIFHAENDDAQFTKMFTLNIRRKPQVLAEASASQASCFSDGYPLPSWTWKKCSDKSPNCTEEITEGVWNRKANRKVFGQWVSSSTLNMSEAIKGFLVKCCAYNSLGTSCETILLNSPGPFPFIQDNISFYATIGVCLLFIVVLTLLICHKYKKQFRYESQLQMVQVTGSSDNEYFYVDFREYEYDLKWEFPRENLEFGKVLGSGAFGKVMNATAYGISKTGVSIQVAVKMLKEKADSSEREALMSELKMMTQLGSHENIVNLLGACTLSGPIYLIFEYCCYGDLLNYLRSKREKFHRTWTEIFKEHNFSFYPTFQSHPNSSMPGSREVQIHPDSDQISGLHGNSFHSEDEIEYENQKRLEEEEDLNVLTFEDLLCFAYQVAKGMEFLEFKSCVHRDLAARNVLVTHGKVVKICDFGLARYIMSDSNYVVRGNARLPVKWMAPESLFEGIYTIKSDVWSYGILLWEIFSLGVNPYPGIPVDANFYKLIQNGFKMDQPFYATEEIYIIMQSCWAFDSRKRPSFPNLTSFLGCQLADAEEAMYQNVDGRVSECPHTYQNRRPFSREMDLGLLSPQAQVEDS
# [16] = biological target: Vascular endothelial growth factor receptor 3 (Homo sapiens) (UniProt P35916); details: at 0.1 µM
# [17] = biological target: Vascular endothelial growth factor receptor 3 (Homo sapiens) (UniProt P35916); details: at 1 µM
# [18] = biological target: Macrophage colony-stimulating factor 1 receptor (Homo sapiens) (UniProt P07333); details: at 0.1 µM
# [19] = biological target: Macrophage colony-stimulating factor 1 receptor (Homo sapiens) (UniProt P07333); details: at 1 µM
# [20] = biological target: Tyrosine-protein kinase Fyn (Homo sapiens) (UniProt P06241); details: at 0.1 µM
# Chain of Tyrosine-protein kinase Fyn (Homo sapiens) (P06241 2-537 limits assumed): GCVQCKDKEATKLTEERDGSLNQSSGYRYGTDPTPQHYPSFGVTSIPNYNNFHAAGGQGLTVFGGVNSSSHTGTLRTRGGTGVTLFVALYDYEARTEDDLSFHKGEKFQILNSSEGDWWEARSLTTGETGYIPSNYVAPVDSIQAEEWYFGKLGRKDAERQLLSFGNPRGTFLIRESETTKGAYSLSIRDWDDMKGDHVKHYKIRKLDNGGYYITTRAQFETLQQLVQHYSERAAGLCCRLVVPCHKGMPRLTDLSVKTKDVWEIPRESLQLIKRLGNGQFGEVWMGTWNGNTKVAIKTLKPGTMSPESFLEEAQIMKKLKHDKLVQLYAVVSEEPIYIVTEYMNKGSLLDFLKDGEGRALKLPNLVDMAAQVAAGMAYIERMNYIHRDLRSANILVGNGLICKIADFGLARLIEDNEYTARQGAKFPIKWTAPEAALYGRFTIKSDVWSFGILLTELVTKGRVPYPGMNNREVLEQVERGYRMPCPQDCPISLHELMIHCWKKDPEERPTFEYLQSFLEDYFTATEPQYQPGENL
# Chain of Serine/threonine-protein kinase Nek6 (Homo sapiens) (Q9HC98 whole entry): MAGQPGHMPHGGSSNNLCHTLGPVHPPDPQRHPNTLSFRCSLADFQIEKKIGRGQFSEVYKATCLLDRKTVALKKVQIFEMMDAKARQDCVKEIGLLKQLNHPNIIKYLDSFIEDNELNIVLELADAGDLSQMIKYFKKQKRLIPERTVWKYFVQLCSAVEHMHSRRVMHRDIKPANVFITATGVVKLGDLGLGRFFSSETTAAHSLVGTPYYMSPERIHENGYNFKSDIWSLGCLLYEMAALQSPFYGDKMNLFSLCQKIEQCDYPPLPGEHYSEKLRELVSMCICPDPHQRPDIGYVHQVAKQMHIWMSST
# Chain of Vascular endothelial growth factor receptor 3 (Homo sapiens) (P35916 whole entry): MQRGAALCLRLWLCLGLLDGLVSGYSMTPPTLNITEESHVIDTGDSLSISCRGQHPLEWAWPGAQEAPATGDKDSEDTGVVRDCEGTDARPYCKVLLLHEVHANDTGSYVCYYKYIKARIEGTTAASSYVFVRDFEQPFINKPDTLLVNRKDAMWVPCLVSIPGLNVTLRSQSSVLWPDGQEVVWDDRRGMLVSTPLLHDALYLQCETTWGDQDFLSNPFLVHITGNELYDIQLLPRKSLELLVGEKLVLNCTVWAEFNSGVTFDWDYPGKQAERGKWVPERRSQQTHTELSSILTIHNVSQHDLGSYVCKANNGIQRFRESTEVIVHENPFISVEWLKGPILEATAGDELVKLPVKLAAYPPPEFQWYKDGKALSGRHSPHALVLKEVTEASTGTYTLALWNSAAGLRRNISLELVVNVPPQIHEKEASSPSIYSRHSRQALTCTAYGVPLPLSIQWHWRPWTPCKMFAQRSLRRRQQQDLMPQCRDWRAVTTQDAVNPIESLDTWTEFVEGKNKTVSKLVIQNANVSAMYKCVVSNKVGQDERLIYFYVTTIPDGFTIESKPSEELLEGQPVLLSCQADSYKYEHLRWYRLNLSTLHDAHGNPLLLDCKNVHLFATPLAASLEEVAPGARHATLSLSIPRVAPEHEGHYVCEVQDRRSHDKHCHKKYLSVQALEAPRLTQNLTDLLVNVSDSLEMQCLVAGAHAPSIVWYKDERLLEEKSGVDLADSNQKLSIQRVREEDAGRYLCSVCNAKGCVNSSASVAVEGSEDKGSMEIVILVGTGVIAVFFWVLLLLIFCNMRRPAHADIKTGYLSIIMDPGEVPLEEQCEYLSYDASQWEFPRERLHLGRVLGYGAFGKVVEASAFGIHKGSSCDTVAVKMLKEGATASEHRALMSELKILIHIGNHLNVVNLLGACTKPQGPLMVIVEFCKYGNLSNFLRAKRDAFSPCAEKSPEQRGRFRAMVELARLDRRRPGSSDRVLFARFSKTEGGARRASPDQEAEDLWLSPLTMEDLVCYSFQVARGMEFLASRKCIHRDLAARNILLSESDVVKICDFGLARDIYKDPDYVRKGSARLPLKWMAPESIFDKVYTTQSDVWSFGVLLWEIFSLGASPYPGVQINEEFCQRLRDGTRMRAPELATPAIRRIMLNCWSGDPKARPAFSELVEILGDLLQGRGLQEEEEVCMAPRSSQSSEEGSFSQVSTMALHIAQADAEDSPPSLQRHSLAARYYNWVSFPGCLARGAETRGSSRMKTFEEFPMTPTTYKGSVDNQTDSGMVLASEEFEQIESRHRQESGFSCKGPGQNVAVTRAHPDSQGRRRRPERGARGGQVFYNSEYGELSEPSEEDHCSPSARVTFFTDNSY
# Chain of Serine/threonine-protein kinase Nek7 (Homo sapiens) (Q8TDX7 whole entry, looked up): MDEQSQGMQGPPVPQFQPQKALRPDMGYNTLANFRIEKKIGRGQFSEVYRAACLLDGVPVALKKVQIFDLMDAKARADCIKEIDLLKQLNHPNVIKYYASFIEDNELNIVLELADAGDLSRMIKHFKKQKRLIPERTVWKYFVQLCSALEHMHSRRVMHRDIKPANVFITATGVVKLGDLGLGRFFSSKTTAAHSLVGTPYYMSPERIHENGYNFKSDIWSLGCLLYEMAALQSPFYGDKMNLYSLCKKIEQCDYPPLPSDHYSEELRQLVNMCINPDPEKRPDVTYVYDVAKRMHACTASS
# Chain of Serine/threonine-protein kinase PLK1 (Homo sapiens) (P53350 whole entry): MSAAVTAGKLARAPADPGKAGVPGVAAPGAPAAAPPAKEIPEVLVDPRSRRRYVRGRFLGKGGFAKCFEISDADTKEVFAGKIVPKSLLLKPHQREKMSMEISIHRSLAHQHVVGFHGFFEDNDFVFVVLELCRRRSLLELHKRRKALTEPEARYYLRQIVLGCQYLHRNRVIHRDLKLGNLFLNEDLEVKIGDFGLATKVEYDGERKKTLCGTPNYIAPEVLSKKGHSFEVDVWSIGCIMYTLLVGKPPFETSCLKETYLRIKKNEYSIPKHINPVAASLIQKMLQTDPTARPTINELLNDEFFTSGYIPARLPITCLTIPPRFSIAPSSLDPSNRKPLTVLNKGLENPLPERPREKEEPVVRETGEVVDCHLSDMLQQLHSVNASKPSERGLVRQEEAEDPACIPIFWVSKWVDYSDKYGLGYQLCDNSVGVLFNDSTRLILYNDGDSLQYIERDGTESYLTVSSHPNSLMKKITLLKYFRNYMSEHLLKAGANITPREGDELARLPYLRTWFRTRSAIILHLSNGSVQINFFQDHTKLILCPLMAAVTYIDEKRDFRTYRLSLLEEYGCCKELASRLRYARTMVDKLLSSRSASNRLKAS
# Chain of Macrophage colony-stimulating factor 1 receptor (Homo sapiens) (P07333 whole entry): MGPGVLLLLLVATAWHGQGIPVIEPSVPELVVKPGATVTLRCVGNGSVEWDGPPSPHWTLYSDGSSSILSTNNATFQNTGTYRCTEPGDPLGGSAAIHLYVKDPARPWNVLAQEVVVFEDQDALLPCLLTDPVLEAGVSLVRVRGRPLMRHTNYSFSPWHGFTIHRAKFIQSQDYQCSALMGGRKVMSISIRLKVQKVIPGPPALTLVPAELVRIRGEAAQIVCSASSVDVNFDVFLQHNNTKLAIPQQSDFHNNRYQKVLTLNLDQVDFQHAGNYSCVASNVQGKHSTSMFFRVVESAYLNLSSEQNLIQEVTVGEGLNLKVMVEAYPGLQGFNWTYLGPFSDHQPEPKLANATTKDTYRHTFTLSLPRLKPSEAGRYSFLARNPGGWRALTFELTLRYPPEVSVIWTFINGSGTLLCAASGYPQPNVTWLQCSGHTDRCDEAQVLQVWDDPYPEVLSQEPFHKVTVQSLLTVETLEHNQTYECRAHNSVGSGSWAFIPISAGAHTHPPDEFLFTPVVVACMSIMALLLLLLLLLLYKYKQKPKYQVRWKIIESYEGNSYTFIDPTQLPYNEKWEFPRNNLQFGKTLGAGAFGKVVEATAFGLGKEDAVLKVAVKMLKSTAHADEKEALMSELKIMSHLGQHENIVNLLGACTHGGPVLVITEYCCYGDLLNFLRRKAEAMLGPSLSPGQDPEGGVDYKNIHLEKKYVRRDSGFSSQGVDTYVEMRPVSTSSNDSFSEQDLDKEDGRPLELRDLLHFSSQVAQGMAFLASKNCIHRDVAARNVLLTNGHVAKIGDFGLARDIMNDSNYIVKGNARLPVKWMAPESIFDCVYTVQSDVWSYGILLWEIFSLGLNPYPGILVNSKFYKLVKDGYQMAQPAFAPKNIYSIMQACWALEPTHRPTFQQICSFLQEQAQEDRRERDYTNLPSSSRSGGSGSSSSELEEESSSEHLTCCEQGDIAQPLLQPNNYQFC
compound,measurement,setting,value
O=S(=O)(CCNCc1ccc(-c2ccc3ncnc(Nc4ccc(OCc5cccc(F)c5)c(Cl)c4)c3c2)o1)c1ccccc1,inhibition,[1],7.29%
same,inhibition,[2],3.48%
same,inhibition,[3],5.88%
same,inhibition,[4],5.1%
same,inhibition,[5],7.03%
same,inhibition,[6],4.21%
same,inhibition,[7],2.74%
same,inhibition,[8],3.88%
same,inhibition,[9],5.26%
same,inhibition,[10],4.93%
same,inhibition,[11],4.64%
same,inhibition,[12],6%
same,inhibition,[13],5.8%
same,inhibition,[14],7.34%
same,inhibition,[15],-1.66%
same,inhibition,[16],4.59%
same,inhibition,[17],7.11%
same,inhibition,[18],2.22%
same,inhibition,[19],8.85%
same,inhibition,[20],2.58%

# Reference: ChEMBL document CHEMBL1961873, “Compounds: GSK PKIS; Assays: Nanosyn kinase panel” (2012)
